Among the data in the OligoGym collection are sensor-assay potency score (higher = more potent) values, retold here.
Also: reference of the scale not given here.

The target in the first assay is KIAA0101. In words: pooled miR-30 sensor sort-seq; sequence = guide strand. Particulars: shRNA.
In turn, TTTGCTTTTCCTAAGCCACTGC returned a sensor-assay potency score (higher = more potent) of 0.846.
Still for that read-out and setting: as for ATTTGTGTGATCAGGTTGCAAA, the figure is -1.36; as for TTTTTCAGAATCTTTAGGGGAC, 0.436; as for TTCAGGAATCTGATTCTCTTTT, -0.732.
The sequence TTCATCATTTGTGTGATCAGGT yielded a sensor-assay potency score (higher = more potent) of 1.01.
The same measure, in the same setting: as for TTATTTTCAGCTTTCCTCGATG, the figure is -0.0942.
Sequence TTCCTAAGCCACTGCTTCCTGC had a sensor-assay potency score (higher = more potent) of -1.25.
Same read-out and setting: as for TTACATTCTAGAATACCAGGGT, the figure is 1.19.
The sequence TTCTTTTTCATCATTTGTGTGA yielded a sensor-assay potency score (higher = more potent) of -0.441.
The same measure, in the same setting: as for TTCCTTTTTGCCACTTGGGAGT, the figure is -1.06.

Another assay deals with KIAA0319. Described as above. Particulars: shRNA.
In the case of TTCACCTTGGTAGTCTGTGGGG, the sensor-assay potency score (higher = more potent) was -0.629.
As for TTCACTAGAAACAGTGACTTTG, the sensor-assay potency score (higher = more potent) was -0.766.
Same read-out and setting: as for TTTCACTAGAAACAGTGACTTT, the figure is -0.974; as for AAATGTATAATCTCCTTCCTGC, 0.3; as for TTATGGTGTGATTTGGTCCTGC, 0.156.
Still for that read-out and setting: as for TTATAATTAGGTTATCTCCAGC, the figure is -0.767.
The same measure, in the same setting: with TAAGAGTTTGCTTGTGTCCTTG the figure was 0.184.
TTCAGCAGCTTTGAGAACCTTG yielded a sensor-assay potency score (higher = more potent) of -0.33.
In turn, TTTATTTCTATTAACAAGCATC came in with a sensor-assay potency score (higher = more potent) of -1.13.
On the same count and under the same terms, with TTCTCTTCTATGAAGGGCCCGT the figure was -0.659; with TACATAAAACACAATCACGGTG, -0.47.
For TAAAACACAATCACGGTGCTGA, the sensor-assay potency score (higher = more potent) is 1.15.
